The text below walks through data of PubChem BioAssay (EPA / NIEHS).

As usually defined, the AC50 is the midpoint of the concentration-response curve, whichever way the signal moves.

Each structure is given as a SMILES string. Activity calls are given as the source filed them. Rule for the calls: active = hit-call score of the fitted dose curve at least 0.9, where 1 is the maximum; inactive = score below 0.9.

The experiment in a line: APR_HepG2_MitoMass_1hr: Apredica 1-hour HepG2 Assay for Mitochondrial Mass (AID 2282674). The following applies: high-content imaging, actives raise or lower the signal. The procedure:
APR_HepG2_1hr is a cell-based, multiplexed-readout assay that uses HepG2, a human liver cell line, with measurements taken at 1 hour after chemical dosing in a 384-well plate.APR_HepG2_MitoMass_1hr is one of 10 assay component(s) measured or calculated from the APR_HepG2_1hr assay. It is designed to make measurements of cell phenotype, a form of morphology reporter, as detected with fluorescence intensity signals by HCS Fluorescent Imaging technology.Data from the assay component APR_HepG2_MitoMass_1hr was analyzed into 1 assay endpoint. This assay endpoint, APR_HepG2_MitoMass_1hr, was analyzed with bidirectional fitting relative to DMSO as the negative control and baseline of activity. Using a type of morphology reporter, gain or loss-of-signal activity can be used to understand changes in the signaling. Furthermore, this assay endpoint can be referred to as a primary readout, because this assay has produced multiple assay endpoints where this one serves a signaling function. To generalize the intended target to other relatable targets, this assay endpoint is annotated to the cell morphology intended target family, where the subfamily is organelle conformation.
Cells were treated with dimethyl sulfoxide (DMSO) as a solvent control at a final concentration of 0.5% v/v or with compounds in DMSO with a resulting final DMSO concentration of 0.5% v/v. Compound treatment was done at concentrations of 0.39, 0.78, 1.56, 3.12, 6.24, 12.5, 25, 50, 100, and 200 uM in duplicate on each plate. Cells were treated with compounds for 1, 24, or 72 hr. Carbonyl […] m-chloro-phenylhydrazone (CCCP) and taxol were used as positive controls for mitochondrial function and cytoskeletal stability, respectively; DMSO served as the negative control for this experiment. Cells were fixed by the direct addition of 50 uL formaldehyde in Hank's Balanced Salt Solution (HBSS) to a final concentration of 3.7%. After incubation in the fixation medium for 30 min at room temperature (293-298 K), cells were rinsed twice with HBSS and treated with cell permeabilization buffer (16 uL of 0.5% Triton X-100) for 10 min at room temperature (293-298 K) before labeling. For mitochondrial membrane potential and mitochondrial measurements, pre-fixed cells were incubated with 50 uL of MitoTracker Red CMXRos (Invitrogen) at a concentration of 250 nM for 30 min before fixation. In the remaining cases, post-fixed cells were labeled by incubation with a multiplexed mixture of primary antibodies in HBSS for 60 min at room temperature (293-298 K) to detect immunoreactivity of c-Jun (1:500), phospho-histone H3 (1:100), phospho-histone H2A.x (1:200), p53 (1:400), alpha-tubulin (1:200) and Hoechst 33342 (2 ug/mL). Cells were labeled for multiplexed imaging on two separate plates: a) Hoechst 33342, MitoTracker Red, phospho-histone H3, and alpha-tubulin, and b) Hoechst 33342, phospho-histone H2A.x, and c-Jun. A final rinse with HBSS (50 uL) was performed before analysis. The primary and secondary antibodies for the proteins were phospho-histone H3 (rabbit anti-phospho-histone H3 and FITC-donkey anti-rabbit IgG), phospho-histone H2A.x (mouse anti-phospho-histone H2A.x and FITC-donkey anti-mouse IgG), c-Jun (rabbit anti-phospho-c-Jun and Cy3-donkey anti-rabbit IgG), p53 (sheep anti-p53 and Cy5-donkey anti-sheep IgG), alpha-tubulin (mouse anti-alpha-tubulin and Cy5-donkey anti-mouse IgG). These antibodies are available as the CellCiphr HepG2 assay kit (Millipore).Digital images of each well were captured using a Cellomics ArrayScan VTI (Thermo Scientific Cellomics) (0.8 NA objective, 0.63x optical coupler, and XF-93 filter set) at 20x magnification. The images were acquired using the autofocus feature of the ArrayScan instrument, which entails the following steps. First, the camera focuses on channel 1 (Hoechst 33342), where nuclei are identified. Second, a Z offset of 1 um is used for capturing mitochondria (MitoTracker Red). Third, a Z offset of -2 um is used for capturing the cytoskeleton (tubulin). […]
For the compound `CC1(C)C(C=C(Cl)Cl)C1C(=O)OCc1cccc(Oc2ccccc2)c1` (stereo not given), the result was inactive.
The same measure, in the same setting: for `S=C(S)NCCNC(=S)S.[Mn+2].[S-]C([S-])=NCCN=C([S-])[S-].[Zn+2]` the value was “inactive”; for `C#CCOC(=O)[C@@H](C)Oc1ccc(Oc2ncc(Cl)cc2F)cc1`, “inactive”; for `CCN(CC)C(=O)c1cccc(C)c1`, “inactive”.
The same measure, in the same setting: for `CCC(O)=C1C(=O)CC(C(=O)O)CC1=O` (stereo not given) the value was “inactive”.
Still for that read-out and setting: next, `CCC(C)OC(=O)N1CCCCC1CCO` (stereo not given): “inactive”; `CCOC(=O)NCCOc1ccc(Oc2ccccc2)cc1`: “inactive”.
Consider `CSC(=O)c1cccc2nnsc12`, for which the result was inactive.
On the same count and under the same terms, next, `c1ccc2[nH]c(-c3cscn3)nc2c1`: “inactive”; `c1ccc(Nc2ccccc2)cc1`: “inactive”.
On the same count and under the same terms, next, `CCOC(=O)C(C)Oc1ccc(Oc2cnc3cc(Cl)ccc3n2)cc1` (stereo not given): “inactive”.
Same read-out and setting: for `COC(=O)c1ccc(CNS(C)(=O)=O)cc1S(=O)(=O)NC(=O)Nc1nc(OC)cc(OC)n1` the value was “inactive”.
Regarding `CN(C)C(=O)Nc1ccc(Cl)c(Cl)c1`, the result was inactive.
The same measure, in the same setting: for `CCCCOCCOCCOCc1cc2c(cc1CCC)OCO2` the value was “inactive”; for `COC(=O)c1ccccc1C(=O)O`, “inactive”; for `C=CCOC(Cn1ccnc1)c1ccc(Cl)cc1Cl` (stereo not given), “inactive”.
The same measure, in the same setting: for `CCCOC(=O)c1ccc(C(=O)OCCC)nc1` the value was “inactive”; for `Cc1nn(C)c(Oc2ccccc2)c1C=NOCc1ccc(C(=O)OC(C)(C)C)cc1`, “inactive”.
Still for that read-out and setting: for `CCOC(=O)C(C)Oc1ccc(Oc2nc3ccc(Cl)cc3o2)cc1` (stereo not given) the value was “inactive”.
In the case of `COCCO`, the outcome was inactive.
Still for that read-out and setting: next, `CCCCC(CC)COC(=O)c1ccccc1C(=O)O` (stereo not given): “inactive”; `CCOC(=O)COc1cc(-n2ncc(C(F)(F)F)c(C)c2=O)c(F)cc1Cl`: “inactive”.
For the compound `CCNc1nc(N)nc(Cl)n1`, the result was inactive.
In the case of `CCSC(=O)N(CC(C)C)CC(C)C`, the compound was classed as inactive.
The same measure, in the same setting: next, `CCCN(CCC)C(=O)SCC`: “inactive”.
For the compound `CCCCCCC(C)OC(=O)COc1nc(F)c(Cl)c(N)c1Cl` (stereo not given), the AC50 is 64 µM (active).
Regarding `CCN(Cc1c(F)cccc1Cl)c1c([N+](=O)[O-])cc(C(F)(F)F)cc1[N+](=O)[O-]`, the outcome was inactive.
Regarding `CCCCOC(=O)[C@@H](C)Oc1ccc(Oc2ccc(C(F)(F)F)cn2)cc1`, the result was inactive.
Still for that read-out and setting: for `CCOC(=O)[C@H](C)Oc1ccc(Oc2nc3ccc(Cl)cc3o2)cc1` the value was “inactive”; for `Oc1ccc(C(c2ccc(O)cc2)C(Cl)(Cl)Cl)cc1`, “inactive”.
The same measure, in the same setting: next, `O=C(Nc1ccc([N+](=O)[O-])cc1Cl)c1cc(Cl)ccc1O`: “inactive”; `COC(=O)c1cccc(C)c1S(=O)(=O)NC(=O)Nc1nc(OCC(F)(F)F)nc(N(C)C)n1`: “inactive”.
Regarding `COc1c(Cl)ccc(Cl)c1C(=O)O`, the call was inactive.
Still for that read-out and setting: next, `COC(=O)c1ccc(I)cc1S(=O)(=O)NC(=O)Nc1nc(C)nc(OC)n1`: “inactive”; `CCCCOC(=O)C(C)Oc1ccc(Oc2ccc(C(F)(F)F)cn2)cc1` (stereo not given): “inactive”.
The same measure, in the same setting: for `COC(=O)c1c(Cl)nn(C)c1S(=O)(=O)NC(=O)Nc1nc(OC)cc(OC)n1` the value was “inactive”; for `CC(C)(C)[C@@H](O)[C@@H](Cc1ccc(Cl)cc1)n1cncn1`, “inactive”; for `CCCOC(=O)NCCCN(C)C`, “inactive”.
Same read-out and setting: next, `COc1nc(C)nc(NC(=O)NS(=O)(=O)c2ccccc2OCCCl)n1`: “inactive”; `OB(O)O`: “inactive”.
